From PubChem BioAssay (NCI)
The panel holds about 83,000 compounds, 20% with a hit somewhere; the sample as a whole holds those more often.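 Cells were grown in 96-well plates and exposed to the test compound at a single concentration for 48 hours; results are reported as percent growth, with values below 10 considered active.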 Activity calls are given as the source filed them.

How the values were obtained:
Test in all cases: NCI-60 one-dose screen, 48 h (100 = growth as untreated, 0 = no growth, -100 = all killed)
Conditions in all cases: 10 µM unless noted
HCT-15 colon = system: HCT-15 colon
HT29 colon = system: HT29 colon
SNB-75 CNS = system: SNB-75 CNS
SNB-19 CNS = system: SNB-19 CNS
U251 CNS = system: U251 CNS
PC-3 prostate = system: PC-3 prostate
SK-MEL-5 melanoma = system: SK-MEL-5 melanoma
UACC-62 melanoma = system: UACC-62 melanoma
LOX IMVI melanoma = system: LOX IMVI melanoma
SK-MEL-28 melanoma = system: SK-MEL-28 melanoma

Measured: growth

Cc1ccc(NCc2cn(-c3ccc(C(=O)O)cc3)nc2-c2ccc(C(=O)O)cc2)cc1
inactive: HCT-15 colon 110% | HT29 colon 97.4% | SNB-75 CNS 96.7% | SNB-19 CNS 104% | U251 CNS 97.1% | PC-3 prostate 106% | SK-MEL-5 melanoma 108% | UACC-62 melanoma 103% | LOX IMVI melanoma 94.6% | SK-MEL-28 melanoma 112%

O=C(N/N=C/c1cc(Cl)ccc1O)C(=O)N/N=C/c1cc(Cl)ccc1O
inactive: HCT-15 colon 44.7% | HT29 colon 45.4% | SNB-75 CNS 71.9% | SNB-19 CNS 82.6% | U251 CNS 50% | PC-3 prostate 56.1% | SK-MEL-5 melanoma 56.3% | UACC-62 melanoma 64.7% | LOX IMVI melanoma 47.9% | SK-MEL-28 melanoma 93.2%

Cc1ccc2c(c1)C(=O)CCS2
inactive: HCT-15 colon 90.8% | HT29 colon 103% | SNB-75 CNS 80.8% | SNB-19 CNS 111% | U251 CNS 92.9% | PC-3 prostate 101% | SK-MEL-5 melanoma 104% | UACC-62 melanoma 97.4% | LOX IMVI melanoma 95% | SK-MEL-28 melanoma 102%

C[C@]12CC[C@H]3[C@@H](CC[C@H]4C[C@@H](O)CC[C@@]43C)[C@@H]1CC(=O)C2
inactive: HCT-15 colon 100% | HT29 colon 96.9% | SNB-75 CNS 98.2% | SNB-19 CNS 100% | U251 CNS 97.6% | PC-3 prostate 99.7% | SK-MEL-5 melanoma 111% | UACC-62 melanoma 87.6% | LOX IMVI melanoma 102% | SK-MEL-28 melanoma 113%

CCCCCCCCc1ccc(OCCOCC[N+](C)(C)CC)cc1 (tested in a mixture with another compound)
inactive: HCT-15 colon 98.4% | HT29 colon 25.5% | SNB-19 CNS 16.4% | U251 CNS 20.8% | PC-3 prostate 42.6% | LOX IMVI melanoma 29.1% | SK-MEL-28 melanoma 16%
active: SNB-75 CNS 9.08% | SK-MEL-5 melanoma -52.3% | UACC-62 melanoma 9.07%

O=C1N/C(=N\c2nnc(-c3ccc(O)cc3)s2)S/C1=C\c1ccccc1O
inactive: HCT-15 colon 93.3% | HT29 colon 115% | SNB-75 CNS 78.5% | SNB-19 CNS 93.8% | U251 CNS 101% | PC-3 prostate 87% | SK-MEL-5 melanoma 99.7% | UACC-62 melanoma 97.6% | LOX IMVI melanoma 93% | SK-MEL-28 melanoma 106%

CC(C)CSc1nc(-c2ccc(F)cc2)c(C#N)c(N2CCCCC2)n1
inactive: HCT-15 colon 92.2% | HT29 colon 87.6% | SNB-75 CNS 100% | SNB-19 CNS 104% | U251 CNS 93% | PC-3 prostate 82% | SK-MEL-5 melanoma 94.3% | UACC-62 melanoma 82.1% | LOX IMVI melanoma 92.9% | SK-MEL-28 melanoma 94.3%

N=c1c2c(=O)n3c(nc2nc2sc4ccc(Cl)cc4n12)-c1ccccc1Sc1ccccc1-3
active: SK-MEL-5 melanoma -2.17% | UACC-62 melanoma -26%
inactive: HCT-15 colon 13.6% | HT29 colon 26.8% | SNB-75 CNS 18.6% | SNB-19 CNS 30.5% | U251 CNS 24.7% | PC-3 prostate 11.2% | LOX IMVI melanoma 24.2% | SK-MEL-28 melanoma 29.3%

O=C1CCNC1
inactive: HCT-15 colon 101% | HT29 colon 106% | SNB-75 CNS 100% | SNB-19 CNS 102% | U251 CNS 87.4% | PC-3 prostate 95.7% | SK-MEL-5 melanoma 104% | UACC-62 melanoma 103% | LOX IMVI melanoma 113% | SK-MEL-28 melanoma 102%

N#CC1=C(N2CCOCC2)NC2c3ccccc3Sc3ccccc3N2C1=N (stereo not given)
inactive: HCT-15 colon 104% | HT29 colon 104% | SNB-75 CNS 94.1% | SNB-19 CNS 107% | U251 CNS 98.7% | PC-3 prostate 88.8% | SK-MEL-5 melanoma 90.3% | UACC-62 melanoma 87.4% | LOX IMVI melanoma 94.2% | SK-MEL-28 melanoma 93.9%

C=CCSc1nnc(COc2ccc3c(C)c(Cc4ccccc4)c(=O)oc3c2C)o1
inactive: HCT-15 colon 104% | HT29 colon 98.3% | SNB-75 CNS 89.1% | SNB-19 CNS 93.4% | U251 CNS 99% | PC-3 prostate 93.2% | SK-MEL-5 melanoma 101% | UACC-62 melanoma 92.4% | LOX IMVI melanoma 97.6% | SK-MEL-28 melanoma 117%

O=C(O)c1ccc(-c2nn(-c3ccc(C(=O)O)cc3)cc2CNc2ccc(Br)cc2)cc1
inactive: HCT-15 colon 100% | HT29 colon 99% | SNB-75 CNS 97.6% | SNB-19 CNS 105% | U251 CNS 106% | PC-3 prostate 101% | SK-MEL-5 melanoma 103% | UACC-62 melanoma 97.6% | LOX IMVI melanoma 102% | SK-MEL-28 melanoma 103%

O=[N+]([O-])c1ccc(-c2ncc(-c3ccc(O)cc3O)[nH]2)cc1
inactive: HCT-15 colon 100% | HT29 colon 123% | SNB-75 CNS 103% | SNB-19 CNS 93.3% | U251 CNS 103% | PC-3 prostate 98% | SK-MEL-5 melanoma 109% | UACC-62 melanoma 95.3% | LOX IMVI melanoma 103% | SK-MEL-28 melanoma 108%

COc1cc(OC)c2c(=O)cc(-c3ccccc3)oc2c1
inactive: HCT-15 colon 105% | HT29 colon 97.1% | SNB-75 CNS 91.8% | SNB-19 CNS 94.3% | U251 CNS 92.2% | PC-3 prostate 81.1% | SK-MEL-5 melanoma 95.9% | UACC-62 melanoma 77.7% | LOX IMVI melanoma 97.5% | SK-MEL-28 melanoma 106%

CCCCn1c(Cc2ccc(OC)cc2)nc2cc(OC)c(OC)cc2c1=O
inactive: HCT-15 colon 93.4% | HT29 colon 101% | SNB-75 CNS 87.5% | SNB-19 CNS 84.7% | U251 CNS 87.8% | PC-3 prostate 91.8% | SK-MEL-5 melanoma 36.6% | UACC-62 melanoma 59.6% | LOX IMVI melanoma 90.2% | SK-MEL-28 melanoma 90.6%

O=C(Nc1ccc(-n2cc(-c3ccncc3)c(-c3ccc(Cl)c(O)c3)n2)cc1)Nc1cc(C(F)(F)F)cc(C(F)(F)F)c1
active: HT29 colon 0.312% | SNB-75 CNS -0.49% | PC-3 prostate 4.61% | SK-MEL-5 melanoma -24.4% | UACC-62 melanoma 5.53%
inactive: HCT-15 colon 15.6% | SNB-19 CNS 27.1% | U251 CNS 15.8% | LOX IMVI melanoma 19.8% | SK-MEL-28 melanoma 16.1%

CCc1ccc(C(=Nc2ccc(N(C)C(=O)CN3CCN(C)CC3)cc2)c2c(O)[nH]c3ccc(C(=O)OC)cc23)cc1
active: HCT-15 colon -73.2% | HT29 colon -66.3% | SNB-75 CNS -97.3% | SNB-19 CNS -84.9% | U251 CNS -75.1% | PC-3 prostate -60.9% | SK-MEL-5 melanoma -98.1% | UACC-62 melanoma -57.5% | LOX IMVI melanoma -93.9% | SK-MEL-28 melanoma -87.3%

COc1cc2cc3cc4cc(OC)c(OC)cc4c(C)[n+]3cc2cc1OC (tested in a mixture with another compound)
inactive: HCT-15 colon 91.8% | HT29 colon 79.2% | SNB-75 CNS 73.1% | SNB-19 CNS 96.2% | U251 CNS 76.9% | PC-3 prostate 67.8% | SK-MEL-5 melanoma 82.4% | UACC-62 melanoma 84.3% | LOX IMVI melanoma 84.4% | SK-MEL-28 melanoma 116%

CC(C)(C)OC(=O)N1C/C(=C\c2ccccc2)C(=O)/C(=C/c2ccccc2)C1
inactive: HCT-15 colon 96.5% | HT29 colon 94.1% | SNB-75 CNS 74.9% | SNB-19 CNS 91.2% | U251 CNS 90.5% | PC-3 prostate 81% | SK-MEL-5 melanoma 108% | UACC-62 melanoma 84% | LOX IMVI melanoma 95.1% | SK-MEL-28 melanoma 107%

CC(=O)NNC(=O)c1sc(NC(C)=O)nc1C
inactive: HCT-15 colon 95.7% | HT29 colon 87.3% | SNB-75 CNS 99.2% | SNB-19 CNS 92.4% | U251 CNS 102% | PC-3 prostate 90.8% | SK-MEL-5 melanoma 103% | UACC-62 melanoma 91.9% | LOX IMVI melanoma 94.4% | SK-MEL-28 melanoma 95.9%

COC(=O)c1cc(Nc2ccc(O)c3c2C(=O)c2c([N+](=O)[O-])ccc(O)c2C3=O)cc(C(=O)OC)c1
active: SK-MEL-5 melanoma -49%
inactive: HCT-15 colon 16.3% | HT29 colon 36.5% | SNB-75 CNS 59.1% | SNB-19 CNS 76.9% | U251 CNS 74.8% | PC-3 prostate 70.9% | UACC-62 melanoma 48.8% | LOX IMVI melanoma 59.5% | SK-MEL-28 melanoma 30.8%

COc1ccc2nc3cc(Cl)ccc3c(NCCCNC(C)=O)c2c1
inactive: HCT-15 colon 23.6% | HT29 colon 27% | SNB-75 CNS 68.9% | SNB-19 CNS 43.4% | U251 CNS 32.3% | PC-3 prostate 39.6% | SK-MEL-5 melanoma 23.5% | UACC-62 melanoma 42.6% | LOX IMVI melanoma 15.9% | SK-MEL-28 melanoma 38.8%

C/C(CCC(=O)O)=N/Nc1ccc([N+](=O)[O-])cc1
inactive: HCT-15 colon 34.5% | HT29 colon 86.1% | SNB-75 CNS 101% | SNB-19 CNS 94.4% | U251 CNS 75.7% | PC-3 prostate 65.1% | SK-MEL-5 melanoma 46.3% | UACC-62 melanoma 23% | LOX IMVI melanoma 23.9% | SK-MEL-28 melanoma 104%

C=C(C)[C@@H]1CC[C@]2(COC(=O)c3ccccc3C(=O)O)CC[C@]3(C)[C@H](CC[C@@H]4[C@@]5(C)CCCNC(C)(C)[C@@H]5CC[C@]43C)[C@@H]12
inactive: HCT-15 colon 58% | HT29 colon 26.6% | SNB-75 CNS 75% | SNB-19 CNS 71% | U251 CNS 44.8% | PC-3 prostate 20.8% | SK-MEL-5 melanoma 46.2% | UACC-62 melanoma 75.6% | LOX IMVI melanoma 48.3% | SK-MEL-28 melanoma 74.4%

COc1cc(Cn2ccc3c2-c2oncc2CC3)cc(OC)c1
active: SNB-75 CNS -16%
inactive: HCT-15 colon 27.2% | HT29 colon 14.9% | SNB-19 CNS 43.7% | U251 CNS 42.4% | PC-3 prostate 57.9% | SK-MEL-5 melanoma 13.9% | UACC-62 melanoma 38.3% | LOX IMVI melanoma 40.1% | SK-MEL-28 melanoma 48.9%

COc1ccc2oc(=O)cc(CN3C(=O)S/C(=C\c4ccc(Cl)cc4)C3=O)c2c1
inactive: HCT-15 colon 92.3% | HT29 colon 103% | SNB-75 CNS 98.7% | SNB-19 CNS 99% | U251 CNS 101% | PC-3 prostate 91.8% | SK-MEL-5 melanoma 101% | UACC-62 melanoma 83.1% | LOX IMVI melanoma 95.2% | SK-MEL-28 melanoma 101%

O=C(N/N=C/c1ccccc1Cl)c1cccc2ccccc12
inactive: HCT-15 colon 102% | HT29 colon 105% | SNB-75 CNS 83.1% | SNB-19 CNS 98.3% | U251 CNS 98.4% | PC-3 prostate 99.6% | SK-MEL-5 melanoma 104% | UACC-62 melanoma 99.8% | LOX IMVI melanoma 103% | SK-MEL-28 melanoma 95.4%
